Test results: PubChem BioAssay
Where “and” joins values, the source holds several entries; their conditions need not be identical. Equal entries are not always repeated. For part of these data: Results with a measured potency or affinity are listed apart. Calls of active or inactive are those of the source.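 Rule for the calls, unless noted: active = at least 20% inhibition of 6-phosphogluconate dehydrogenase activity; inactive = the rest.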

Experiments:
[1] = molecular target: 6-phosphogluconate dehydrogenase, decarboxylating (Homo sapiens) (UniProt P52209); assay: 6PGD enzyme inhibitors, primary screen, biochemical, human, recombinant enzyme, NADPH absorbance (AID 1159550); details: recombinant 6PGD, NADPH absorbance 341 nm; at 10 µM; stronger effect = higher value
[2] = system: Aerobactin synthetase IucA (Klebsiella pneumoniae hvKP1); assay: Biochemical IucA enzyme inhibition primary screen of the Spectrum library (AID 1346200; call rule not given here;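 note: 100% = wells without compound and 0% = wells lacking enzyme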); details: malachite green pyrophosphate, A620, at 8 µM, stronger effect = lower value
[3] = polyglutamine-triggered caspase-3 activation inhibitors, cell-based (AID 1583); details: polyglutamine-induced caspase-3 activation, cell assay; stronger effect = higher value;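 tested at 10 µM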
[4] = suppressors of polyQ aggregation in yeast, 75Q-TubU reporter (AID 1593); details: Yeast 75Q polyglutamine aggregation reporter
[5] = rescue of polyQ-huntingtin neuronal dysfunction in worms, whole organism, C. elegans mechanosensory neurons, N-terminal huntingtin (AID 1599); details: touch response, stronger effect = higher value
[6] = inhibitors of mitochondrial cytochrome c release, biochemical, purified mitochondria (AID 1603); details: stronger effect = lower value;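 note: mouse liver mitochondria challenged with calcium chloride; signal normalized to the plate average as 100%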
[7] = inhibitors of polyQ protein aggregation (AID 1604); details: polyglutamine-induced protein aggregation inhibition assay; stronger effect = higher value; tested at 2.5 µM
[8] = enhancers of glutamate uptake in motor neurons, MN-1 cell line (AID 1612); details: MN-1 motor neuron cells, stronger effect = higher value;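 note: tested at 1 µM final; 0% = mean of DMSO vehicle wells on each plate; positive means more glutamate uptake than control and negative means less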
[9] = suppressors of polyglutamine aggregation in yeast, 75Q-TubH (AID 1616); details: S. cerevisiae 75Q-TubH polyglutamine aggregation suppression; stronger effect = higher value
[10] = liver-stage malaria parasite growth inhibition, primary screen, cell-based, HepG2, luciferase luminescence, HepG2 viability (AID 624349; in the data active = parasite load remaining mostly below about 12%, no sharp cut-off; inactive = mostly above about 10%;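 note: 100% = mean of DMSO negative control wells on the same plate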); details: P. berghei liver stage in HepG2, luciferase luminescence, concentration not given here; parasite load remaining: stronger effect = lower value; viability: measured here: HepG2 viability without parasites
[11] = differential killing of epithelial or mesenchymal cells, primary screen, imaging, PC-3E GFP, TEM4-18 mCherry, co-culture (AID 1345086;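 active = compounds killing one labelled cell type while sparing the other, by normalised counts and ratio limits, not self-fluorescent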;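 for all read-outs here: cells exposed to compound for 72 h before imaging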;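 for red/green cell ratio (normalised): normalised mesenchymal count divided by normalised epithelial count so high means epithelial killing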); details: imaging cell counts, at 1 µM; for red/green cell ratio (normalised): actives lie on both sides
[12] = molecular target: Mitogen-activated protein kinase 7 (Homo sapiens) (UniProt Q13164); assay: ERK5 transactivation activators in reporter cells, primary screen, cell-based, HTS (AID 1508626;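 active = luciferase signal above three times the same-plate solvent-only control wells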;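 note: luciferase driven by Gal4-ERK5 fusion binding five Gal4 sites before minimal TATA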); details: HeLa Gal4-ERK5 transactivation, 18 h, at 5 µM, stronger effect = higher value
[13] = reducers of polyQ inclusions in PC12 cells, cell-based, NGF-treated PC12, GFPQ80 (AID 1614); details: PC12 NGF-treated GFP-polyQ80 inclusion reduction;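 note: lower means fewer inclusions and 0 means no inclusions at all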
[14] = circadian clock period modulators, cell-based, LOPAC library, luminescence reporter (AID 2774; call rule not given here;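 note: values are relative to mean of DMSO wells on each plate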); details: circadian reporter cells, at 7 µM, actives lie on both sides
[15] = system: Hepatitis C virus NS3 helicase; assay: HCV NS3 helicase inhibitors, primary screen, biochemical, fluorescence polarization, LOPAC1280 library (AID 687035; in the data active = inhibition above about 37%); details: Purified HCV NS3 helicase, Cy5-dT15 ssDNA binding fluorescence polarization; stronger effect = higher value; concentration not given here
[16] = sensitizers of A549 cells to miR-34 induction, primary screen, imaging, A549 dox-inducible miR-34, nuclei and caspase counts (AID 1347080;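 active = compounds whose cell count with miR-34 switched on is under 0.7 times the count with it off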); details: A549 miR-34 inducible, Hoechst nuclei count, 48 h
[17] = viability rescue of complex I mutant cybrids, primary screen, cell-based, galactose medium, ATP luminescence (AID 1645843;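 active = z-score of at least 1.8 in each of two replicates, scored against plate mean and spread of sample wells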;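 note: positive z means more ATP and so rescue of galactose-driven cybrid death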); details: complex I mutant cybrid cells, 72 h, stronger effect = higher value
[18] = molecular target: NAD(+) hydrolase SARM1 (Homo sapiens) (UniProt Q6SZW1); assay: SARM1 TIR NADase inhibitors, cell lysate, NAD-Glo luminescence (AID 1508614;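 active = compound whose remaining NAD level is above about 45 nM, limit read from the data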;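 note: higher remaining NAD means stronger inhibition of SARM1 NADase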); details: SAM-TIR HEK293T lysate NADase, at 1 µM, stronger effect = higher value
[19] = measured here: epithelial PC-3E GFP cell survival
[20] = measured here: mesenchymal TEM4-18 mCherry cell survival
[21] = measured here: relative caspase fold change +Dox/-Dox
[22] = measured here: total cells with miR-34 induction, stronger effect = lower value
[23] = measured here: total cells without miR-34 induction

Chain of Mitogen-activated protein kinase 7 (Homo sapiens) (Q13164 whole entry, looked up, the tested form may be a part): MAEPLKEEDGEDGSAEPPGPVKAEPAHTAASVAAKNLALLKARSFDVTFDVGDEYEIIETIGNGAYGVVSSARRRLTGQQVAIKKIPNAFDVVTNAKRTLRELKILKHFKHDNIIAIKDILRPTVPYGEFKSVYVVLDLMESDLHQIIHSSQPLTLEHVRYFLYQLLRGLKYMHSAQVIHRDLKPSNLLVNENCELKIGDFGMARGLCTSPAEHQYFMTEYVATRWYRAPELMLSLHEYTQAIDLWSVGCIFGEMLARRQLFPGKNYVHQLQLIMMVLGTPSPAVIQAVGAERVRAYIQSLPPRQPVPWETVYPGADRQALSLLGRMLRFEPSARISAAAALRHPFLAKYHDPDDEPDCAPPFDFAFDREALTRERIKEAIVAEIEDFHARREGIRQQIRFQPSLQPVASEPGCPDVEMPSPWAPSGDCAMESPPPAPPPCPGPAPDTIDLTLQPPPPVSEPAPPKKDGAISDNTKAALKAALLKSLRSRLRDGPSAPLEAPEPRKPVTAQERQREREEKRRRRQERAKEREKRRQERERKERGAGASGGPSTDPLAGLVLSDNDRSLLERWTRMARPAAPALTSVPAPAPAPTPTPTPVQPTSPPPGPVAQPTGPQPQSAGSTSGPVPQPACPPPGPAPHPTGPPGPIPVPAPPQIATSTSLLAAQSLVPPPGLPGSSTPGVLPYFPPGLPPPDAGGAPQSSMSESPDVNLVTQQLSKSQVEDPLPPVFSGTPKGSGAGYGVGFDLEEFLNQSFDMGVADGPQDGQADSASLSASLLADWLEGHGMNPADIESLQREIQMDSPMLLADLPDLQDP
Chain of 6-phosphogluconate dehydrogenase, decarboxylating (Homo sapiens) (P52209 whole entry, looked up): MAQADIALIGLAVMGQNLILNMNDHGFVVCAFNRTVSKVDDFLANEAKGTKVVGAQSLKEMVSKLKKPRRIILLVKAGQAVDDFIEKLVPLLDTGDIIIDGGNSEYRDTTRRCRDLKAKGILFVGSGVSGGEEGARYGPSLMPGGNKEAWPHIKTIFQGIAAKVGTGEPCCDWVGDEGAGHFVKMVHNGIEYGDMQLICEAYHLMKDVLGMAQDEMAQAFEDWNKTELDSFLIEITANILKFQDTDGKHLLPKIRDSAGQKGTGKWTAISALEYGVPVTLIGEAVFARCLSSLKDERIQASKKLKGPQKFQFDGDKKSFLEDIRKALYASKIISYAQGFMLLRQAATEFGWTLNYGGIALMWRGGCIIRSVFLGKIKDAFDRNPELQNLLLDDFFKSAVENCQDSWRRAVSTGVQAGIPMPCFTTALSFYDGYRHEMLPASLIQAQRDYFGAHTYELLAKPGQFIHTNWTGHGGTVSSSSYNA
Chain of NAD(+) hydrolase SARM1 (Homo sapiens) (Q6SZW1 whole entry, looked up): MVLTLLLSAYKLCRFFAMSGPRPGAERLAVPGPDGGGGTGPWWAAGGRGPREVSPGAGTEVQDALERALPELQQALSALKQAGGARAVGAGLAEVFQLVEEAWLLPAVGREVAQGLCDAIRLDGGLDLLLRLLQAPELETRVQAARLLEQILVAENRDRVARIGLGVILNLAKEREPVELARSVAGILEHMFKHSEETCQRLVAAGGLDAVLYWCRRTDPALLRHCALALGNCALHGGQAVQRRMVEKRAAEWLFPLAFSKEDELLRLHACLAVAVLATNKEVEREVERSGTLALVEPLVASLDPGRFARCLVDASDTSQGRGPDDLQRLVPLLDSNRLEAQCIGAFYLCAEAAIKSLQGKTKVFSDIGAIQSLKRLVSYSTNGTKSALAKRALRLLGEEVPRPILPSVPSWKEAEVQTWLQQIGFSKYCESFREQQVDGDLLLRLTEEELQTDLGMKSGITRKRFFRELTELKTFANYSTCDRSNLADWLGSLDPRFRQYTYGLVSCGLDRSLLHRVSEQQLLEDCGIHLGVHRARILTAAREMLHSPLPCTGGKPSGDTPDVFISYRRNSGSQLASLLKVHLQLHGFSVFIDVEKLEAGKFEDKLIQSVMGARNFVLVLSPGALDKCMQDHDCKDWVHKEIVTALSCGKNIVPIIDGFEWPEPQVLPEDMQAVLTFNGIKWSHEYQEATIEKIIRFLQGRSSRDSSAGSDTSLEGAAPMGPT

NCC(N)C(=O)c1ccccc1 (stereo not given)
inhibition [1]: -14.8% (inactive)
activity remaining [2]: 109% (inactive)

C=CCc1ccc2c(c1)OCO2
inhibition [3]: -35.5%
score [4]: 0.7
rescue above control [5]: -4.01
cytochrome c release ratio [6]: 0.78
inhibition of aggregation [7]: 27.9%
glutamate uptake change [8]: 1.11%
aggregation suppression score [9]: 0.706
parasite load remaining [10]: 147% (inactive)
viability [10]: 87.4%
inhibition [1]: 7.49% (inactive)
red/green cell ratio (normalised) [11]: 0.79 (inactive)
normalised cell number [11, 19]: 1.31
normalised cell number [11, 20]: 1.03
activity remaining [2]: 124% (inactive)
luciferase signal [12]: 40 AU (inactive)

O=[N+]([O-])c1cc(O)c(O)c([N+](=O)[O-])c1
inhibition [3]: -6.91%
score [4]: 1.27
rescue above control [5]: -7.14
cytochrome c release ratio [6]: 0.96
inhibition of aggregation [7]: 80.3%
glutamate uptake change [8]: -10%
inclusion score [13]: 2
aggregation suppression score [9]: 1.02
period change [14]: 0.035 h (inactive)
inhibition [15]: 1% (inactive)
inhibition [1]: -7.64% (inactive)
activity remaining [2]: 110% (inactive)
fold change ([16]; stronger effect = lower value): 1.02 (inactive) and 0.929 (inactive)
fold change [16, 21]: 1.32 and 0.849
cell count [16, 22]: 9880 and 8690
cell count [16, 23]: 9680 and 9350
z-score [17]: 0.815 (inactive) and 1.17 (inactive)

CNC(=O)CSP(=S)(OC)OC
inhibition [1]: -17.5% (inactive)
activity remaining [2]: 98.2% (inactive)

CNC(=O)Oc1ccccc1OC(C)C
inhibition [1]: -1.91% (inactive)
red/green cell ratio (normalised) [11]: 1 (inactive)
normalised cell number [11, 19]: 1.06
normalised cell number [11, 20]: 1.05
fold change ([16]; stronger effect = lower value): 0.96 (inactive)
fold change [16, 21]: 0.908
cell count [16, 22]: 8560
cell count [16, 23]: 8930
remaining NAD [18]: 10 nM (inactive)
luciferase signal [12]: 88 AU (inactive)

CC(C)N(C(=O)SCC(Cl)=C(Cl)Cl)C(C)C
inhibition [1]: 4.75% (inactive)
activity remaining [2]: 102% (inactive)

O=C(O)CF
inhibition [1]: 10.5% (inactive)
red/green cell ratio (normalised) ([11]; counts scaled to control wells, 1 = unselective): 0.92 (inactive)
normalised cell number [11, 19]: 1.09
normalised cell number [11, 20]: 1
luciferase signal [12]: 80 AU (inactive)

N#C/C(=C\c1ccc(O)cc1)C(=O)O
inhibition [3]: -8.72%
score [4]: 1.56
rescue above control [5]: -7.23
cytochrome c release ratio [6]: 0.76
inhibition of aggregation [7]: -4.76%
glutamate uptake change [8]: 12%
inclusion score [13]: 2
aggregation suppression score [9]: 1.17
inhibition [1]: 0.31% (inactive)
red/green cell ratio (normalised) [11]: 0.79 (inactive)
normalised cell number [11, 19]: 1.25
normalised cell number [11, 20]: 0.99
luciferase signal [12]: 144 AU (inactive)

C/C=C(/C)C(=O)O[C@H]1CC[C@@]2(C)[C@@H]3CC[C@H]4[C@]5(O)C[C@H](O)[C@@]6(O)[C@@H](CN7C[C@@H](C)CC[C@H]7[C@@]6(C)O)[C@]5(O)C[C@@]42O[C@]13O
inhibition [3]: -10.4%
score [4]: 1.23
rescue above control [5]: 6.62
cytochrome c release ratio [6]: 0.66
inhibition of aggregation [7]: 73.8%
glutamate uptake change [8]: 7.49%
inclusion score [13]: 2
aggregation suppression score [9]: 1.05
inhibition [1]: -10.1% (inactive)
red/green cell ratio (normalised) [11]: 0.76 (inactive)
normalised cell number [11, 19]: 1.31
normalised cell number [11, 20]: 1
activity remaining [2]: 98.9% (inactive)
luciferase signal [12]: 96 AU (inactive) and 56 AU (inactive)

COc1nc(NC(C)C)nc(NC(C)C)n1
inhibition [1]: -20.6% (inactive)
activity remaining [2]: 117% (inactive)

COc1c(CC=C(C)C)c2c(c3oc(=O)c(-c4ccc(O)cc4)c(O)c13)C=CC(C)(C)O2
inhibition [1]: -2.87% (inactive)
activity remaining [2]: 114% (inactive)

COC(=O)COc1ccc(Cl)cc1Cl
inhibition [1]: -25.1% (inactive)
activity remaining [2]: 109% (inactive)

C=C(C)[C@@H]1[C@H]2OC(=O)[C@@H]1[C@]1(O)C[C@H]3O[C@]34C(=O)O[C@H]2[C@]14C
inhibition [3]: -31.3%
score [4]: 1.33
rescue above control [5]: 6.9
cytochrome c release ratio [6]: 0.8
inhibition of aggregation [7]: 48.7%
glutamate uptake change [8]: 1.09%
inclusion score [13]: 2
aggregation suppression score [9]: 1.46
inhibition [1]: 2.77% (inactive)
red/green cell ratio (normalised) [11]: 1.08 (inactive)
normalised cell number [11, 19]: 0.99
normalised cell number [11, 20]: 1.06
luciferase signal [12]: 76 AU (inactive)

C=CCc1cc(OC)c2c(c1OC)OCO2
inhibition [1]: -12.9% (inactive)
red/green cell ratio (normalised) [11]: 1.18 (inactive)
normalised cell number [11, 19]: 0.73
normalised cell number [11, 20]: 0.87
luciferase signal [12]: 32 AU (inactive)

CC(C)(O)[C@@H]1[C@H]2OC(=O)[C@@H]1[C@]1(O)C[C@H]3O[C@]34C(=O)O[C@H]2[C@]14C
inhibition [3]: -16.4%
score [4]: 1.49
rescue above control [5]: 8.41
cytochrome c release ratio [6]: 0.87
inhibition of aggregation [7]: 51%
glutamate uptake change [8]: 14.8%
inclusion score [13]: 2
aggregation suppression score [9]: 1.53
parasite load remaining [10]: 79% (inactive)
viability [10]: 91.4%
inhibition [1]: 6.64% (inactive)
red/green cell ratio (normalised) [11]: 0.89 (inactive)
normalised cell number [11, 19]: 1.1
normalised cell number [11, 20]: 0.99
activity remaining [2]: 107% (inactive)
luciferase signal [12]: 84 AU (inactive)
